Assay results: a collection of fitness landscapes (doi:10.1126/science.1257360)
Whole data set: some 140,000 sequences, median “enrichment ratio after two sorts for PhoP signalling” near 0, cut for the highest 2% near 11. For the sample, the highest values were picked, then their nearest neighbours and some sequences at random.

B1: PhoQ; a variant is named by its letters at X, in order, P23837 (parent)
chain: MKKLLRLFFPLSLRVRFLLATAAVVLVLSLAYGMVALIGYSVSFDKTTFRLLRGESNLFYTLAKWENNKLHVELPENIDKQSPTMTLIYDENGQLLWAQRDVPWLMKMIQPDWLKSNGFHEIEADVNDTSLLLSGDHSIQQQLQEVREDDDDAEMTHSVAVNVYPATSRMPKLTIVVVDTIPVELKSSYMVWSWFIYVLSANLLLVIPLLWVAAWWSLRPIEALAKEVRELEEHNRELLNPATTRELTSLVRNLNRLLKSERERYDKYRTTLTDLTHSLKTPLXXLQXXLRSLRSEKMSVSDAEPVMLEQISRISQQIGYYLHRASMRGGTLLSRELHPVAPLLDNLTSALNKVYQRKGVNISLDISPEISFVGEQNDFVEVMGNVLDNACKYCLEFVEISARQTDEHLYIVVEDDGPGIPLSKREVIFDRGQRVDTLRPGQGVGLAVAREITEQYEGKIVAGESMLGGARMEVIFGRQHSAPKDE

Variants of: B1
Assay: enrichment ratio after two sorts for PhoP signalling (ratio (wild type AVST 3.29)); higher = more functional
Settings: with PhoP (E. coli)

| Variant | enrichment ratio |
| --- | --- |
| ANCE | 56 |
| ANHV | ≤ 0.25 |
| ANPI | ≤ 0.25 |
| ANHE | ≤ 0.25 |
| LPYL | ≤ 0.25 |
| MLTL | 8.8 |
| YPKQ | ≤ 0.25 |
| RNCE | ≤ 0.25 |
| IICI | ≤ 0.25 |
| MPFW | ≤ 0.25 |
| LFPW | ≤ 0.25 |
| RNAC | ≤ 0.25 |
| NMMW | ≤ 0.25 |
| QIFK | ≤ 0.25 |
| QINA | ≤ 0.25 |
| QQLA | ≤ 0.25 |
| PAGS | ≤ 0.25 |
| ANHF | ≤ 0.25 |
| ANLH | 13 |
| LNLC | ≤ 0.25 |
| ADLH | 5.09 |
| AIMV | 5.05 |
| ANCI | 19.9 |
| ANLC | 22.4 |
| FDMV | ≤ 0.25 |
| ANFA | ≤ 0.25 |

| Variant | enrichment ratio |
| --- | --- |
| GNLH | 1.09 |
| ADMV | 35.3 |
| AHLC | ≤ 0.25 |
| MAIR | ≤ 0.25 |
| TWDF | ≤ 0.25 |
| QNMP | ≤ 0.25 |
| QKNG | ≤ 0.25 |
| VWKN | ≤ 0.25 |
| TWHE | ≤ 0.25 |
| ANAW | ≤ 0.25 |
| EGLC | ≤ 0.25 |
| ADNS | ≤ 0.25 |
| ANYR | ≤ 0.25 |
| AGIS | 2.92 |
| AGWV | ≤ 0.25 |
| ANSI | 18 |
| LNSI | ≤ 0.25 |
| ADIV | 12.5 |
| AGIV | 14.4 |
| ADYV | ≤ 0.25 |
| GNSI | 4.37 |
| AIIV | 3.98 |
| ANNS | 12.9 |
| EFTF | ≤ 0.25 |
| GVQP | ≤ 0.25 |
| PEHG | ≤ 0.25 |

| Variant | enrichment ratio |
| --- | --- |
| WTQP | ≤ 0.25 |
| TWFQ | ≤ 0.25 |
| QNLY | ≤ 0.25 |
| KERI | ≤ 0.25 |
| KAIG | ≤ 0.25 |
| RCHM | ≤ 0.25 |
| ANIV | 13.7 |
| ANIS | 4.66 |
| ANHN | ≤ 0.25 |
| HKAP | ≤ 0.25 |
| SKVA | 1.14 |
| SKLM | 16.3 |
| SKLA | 8.7 |
| SKLF | 11 |
| SKVM | 19.7 |
| NDKA | ≤ 0.25 |
| ITMN | ≤ 0.25 |
| VVYG | ≤ 0.25 |
| VHNY | ≤ 0.25 |
| HMES | ≤ 0.25 |
| AGTM | 16.2 |
| FVNM | ≤ 0.25 |
| AGTS | 7.67 |
| SPTM | ≤ 0.25 |
| SPNM | ≤ 0.25 |
| YWTM | ≤ 0.25 |

| Variant | enrichment ratio |
| --- | --- |
| TGTM | 15 |
| KSTM | ≤ 0.25 |
| TVNM | 13.5 |
| GGTM | 1.63 |
| RGTM | ≤ 0.25 |
| TVTM | 16.6 |
| DANA | ≤ 0.25 |
| MGIR | ≤ 0.25 |
| PYLL | ≤ 0.25 |
| VWQC | ≤ 0.25 |
| KPYK | ≤ 0.25 |
| NMSK | ≤ 0.25 |
| GWYP | ≤ 0.25 |
| NKWL | ≤ 0.25 |
| YWTA | ≤ 0.25 |
| KAGY | ≤ 0.25 |
| TAPY | ≤ 0.25 |
| TAYI | 10.2 |
| TAGY | 34.1 |
| TAAY | 15.7 |
| NAGY | ≤ 0.25 |
| NVMG | ≤ 0.25 |
| SYKQ | ≤ 0.25 |
| DDMM | ≤ 0.25 |
| FLYG | ≤ 0.25 |
| YCDY | ≤ 0.25 |

| Variant | enrichment ratio |
| --- | --- |
| PSFY | ≤ 0.25 |
| WEWY | ≤ 0.25 |
| VFIN | ≤ 0.25 |
| YVGY | ≤ 0.25 |
| HIQN | ≤ 0.25 |
| TNWE | ≤ 0.25 |
| MNQN | ≤ 0.25 |
| MNWN | 15.4 |
| MNIE | ≤ 0.25 |
| MNWG | 15.6 |
| MNWI | 6.11 |
| MNWE | 17.9 |
| MNVG | ≤ 0.25 |
| MNHG | ≤ 0.25 |
| TSGQ | 7.96 |
| PQQF | ≤ 0.25 |
| WRDC | ≤ 0.25 |
| YIGM | 0.38 |
| YEWI | ≤ 0.25 |
| TALM | 15.3 |
| KALM | ≤ 0.25 |
| WALM | 6.02 |
| HALM | 14.3 |
| HYLM | ≤ 0.25 |
| YELA | ≤ 0.25 |
| YELS | 14.9 |

| Variant | enrichment ratio |
| --- | --- |
| YILM | 12.1 |
| QPLM | ≤ 0.25 |
| HPLM | ≤ 0.25 |
| SGGE | ≤ 0.25 |
| MSWN | 8.63 |
| TQHK | ≤ 0.25 |
| KKLF | ≤ 0.25 |
| HYYY | ≤ 0.25 |
| VMNW | ≤ 0.25 |
| NFPM | ≤ 0.25 |
| MDYM | ≤ 0.25 |
| TGWM | 0.965 |
| FLTQ | ≤ 0.25 |
| HCKA | ≤ 0.25 |
| FSYE | ≤ 0.25 |
| WKLM | ≤ 0.25 |
| VALM | 16.8 |
| AKLM | 12.4 |
| NALM | 5.51 |
| VLLM | 0.26 |
| PKLM | ≤ 0.25 |
| AALM | 14.8 |
| YWLM | ≤ 0.25 |
| YALM | 12.7 |
| VILM | 1.31 |
